Values joined by “and” are separate entries in the source; they are usually repeats but may differ in a detail not shown here. Identical values can stand only once. Results filed as inconclusive are left out. Some structures have more than one record in an assay (separate samples or runs), and their calls can disagree. Active and inactive are the calls of the source. Unless noted, the call rests on the fitted dose curve.

The text below walks through data of PubChem BioAssay (Tox21).

A short description of assay [1]: Nuclear factor erythroid 2-related factor 2/antioxidant responsive element (Nrf2/ARE) small molecule agonists: luciferase reporter gene qHTS assay in human keratinocytes (AID 1919969). Further: nearly all actives have a fitted effect of over 35% in size. Further: potency means the concentration at half of the fitted maximal effect.
Assay [2] addresses Gonadotropin-releasing hormone receptor (Homo sapiens) (UniProt P30968). Put plainly: Human gonadotropin-releasing hormone receptor (GnRHR) small molecule agonists, calcium flux assay in GnRHR-HEK293 cells (AID 1920063). Further: nearly all actives have a fitted effect of over 35% in size. In outline:
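Fluorescence kinetics (480 nm excitation, 540 nm emission; 3 min, 1 s steps) report calcium mobilisation in human GnRHR-HEK293 cells in agonist mode. Dye incubation: 1 h, 37 C.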
For orientation: Calcium assays in cells follow changes in intracellular calcium, usually with a dye or a luminescent sensor.

Assay [3] addresses KiSS-1 receptor (Homo sapiens) (UniProt Q969F8). As to the kind of experiment: Human kisspeptin (KISS1R) small molecule agonists, calcium flux assay in KISS1R-HEK293 cells (AID 1920064; active means well fitted activation curve with a large enough effect in the repeat runs). In outline:
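Measures KISS1R agonism through calcium-sensitive dye fluorescence in stably transfected HEK293 cells, read for 3 min after pin-tool compound delivery; 15-point titrations in triplicate.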

Assay [4] is described as follows: G protein-coupled receptor (GPCR) small molecule agonists, calcium flux assay: HEK293 wild type cell line counter screen (AID 1920065). The essentials:
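Readout: fluorescence at 480 nm excitation/540 nm emission, sampled at 1 s intervals for 3 min. Cells had been cultured 18 h, then dye-loaded 1 h at 37 C before compound or ATP addition.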

Assay [5] can be described thus: p53 small molecule agonists, cell-based qHTS assay with rat liver microsomes (AID 1963578). In outline:
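p53RE-bla cells were exposed to compounds together with rat liver microsomes (0.5 mg/mL final) and NADPH (0.5 mg/mL final) for 16 h at 37 C, then read by LiveBLAzer beta-lactamase fluorescence after 2 h at room temperature.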

Assay [6] can be described thus: p53 small molecule agonists, cell-based qHTS assay with human liver microsomes: qHTS cell viability counter screen (AID 1963579). Further: nearly all actives have a fitted effect of over 45% in size. In outline:
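p53RE-bla cells (4,000/well) were pre-incubated 5 h at 37 C, then given compounds in DMSO plus human liver microsomes (0.5 mg/mL final) and NADPH (0.5 mg/mL final) for 16 h at 37 C. Viability was read by CellTiter-Glo luminescence.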

Assay [7] is described as follows: p53 small molecule agonists, cell-based qHTS assay with rat liver microsomes: qHTS cell viability counter screen (AID 1963580). Further: nearly all actives have a fitted effect of over 45% in size. The essentials: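 Intracellular ATP, by CellTiter-Glo luminescence, defines viability. HCT-116 p53RE-bla cells, 4,000 per well, were compound-treated in the presence of rat liver microsomes and NADPH for 16 h at 37 C.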
For orientation: qHTS replaces the single test concentration by a dilution series.

The nature of assay [8]: p53 small molecule agonists, cell-based qHTS assay: qHTS cell viability counter screen (AID 1963581). Further: nearly all actives have a fitted effect of over 45% in size. The essentials:
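In the same plates used for the p53 bla reporter, HCT-116 cells given compounds for 16 h at 37 C received CellTiter-Glo; luminescence was recorded 30 min later at room temperature.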

The nature of assay [9]: p53 small molecule agonists, cell-based qHTS assay (AID 1963582; active means well fitted activation curve with a large enough effect in the signal ratio in the repeat runs, not every such curve was filed as active; the % refers to the signal ratio; further: potency means the concentration at half of the fitted maximal effect). The essentials: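 Compounds are pin-transferred in DMSO onto p53RE-bla cells and incubated 16 h at 37 C. The B/G FRET beta-lactamase substrate is then applied for 2 h at RT and fluorescence recorded.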
In assay [10] the target is 5-hydroxytryptamine receptor 2A (Homo sapiens) (UniProt P28223). Put plainly: 5-hydroxytryptamine receptor 2A (HTR2A) small molecule antagonists, cell-based qHTS assay (AID 1963586). Further: nearly all actives have a fitted effect of over 45% in size. The essentials:
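Antagonist-mode intracellular calcium assay: DOI (4 nM) added after 5 min compound pre-incubation at room temperature to dye-loaded HTR2A-CHO cells. Fluorescence followed for 3 min, sampled every second.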

Assay [11] shares this target. Put plainly: 5-hydroxytryptamine receptor 2A (HTR2A) small molecule agonists, cell-based qHTS assay (AID 1963587). Further: nearly all actives have a fitted effect of over 30% in size. Further: potency means the concentration at half of the fitted maximal effect. In outline:
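Kinetic calcium-flux fluorescence (2 min, 1 sec intervals) after compound addition in agonist mode. HTR2A-CHO cells were cultured 18 h, then dye-loaded 1 h at 37 C.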

The target of assay [12] is Muscarinic acetylcholine receptor M1 (Homo sapiens) (UniProt P11229). As to the kind of experiment: Cholinergic receptor muscarinic 1 (CHRM1) small molecule antagonists, cell-based qHTS assay (AID 1963588). Further: nearly all actives have a fitted effect of over 40% in size. In outline:
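CHRM1-CHO calcium-flux assay, antagonist mode. Cells were seeded 18 h, dye-loaded 1 h at 37 C and given compound for 5 min at RT, then acetylcholine was added at 50nM. FDSS fluorescence was read 3 min; 15 concentrations, three runs.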

For assay [13] the target is unchanged. As to the kind of experiment: Cholinergic receptor muscarinic 1 (CHRM1) small molecule agonists, cell-based qHTS assay (AID 1963589). Further: nearly all actives have a fitted effect of over 35% in size. In outline:
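Each compound was tested at 15 concentrations across three independent runs on dye-loaded CHO cells stably expressing human CHRM1, reading intracellular calcium fluorescence kinetically at 1 sec intervals.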

Assay [14] can be described thus: cAMP Responsive Elements (CRE) small molecule agonists, cell-based qHTS assay (AID 1963590). In outline: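 Cell line: CRE-bla HEK 293T; medium DMEM/10% dialyzed FBS/0.1 mM NEAA/1 mM pyruvate/25 mM HEPES; 3 h compound exposure; beta-lactamase FRET readout after 2 h substrate loading at RT.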
Assay [15] is described as follows: cAMP Responsive Elements (CRE) small molecule antagonists, cell-based qHTS assay (AID 1963591; active means well fitted inhibition curve with a large enough effect in the signal ratio in the repeat runs, not every such curve was filed as active; the % refers to the signal ratio). The essentials: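 Inhibition of NKH477-driven (0.25 uM final) CRE-beta-lactamase signal in HEK293T cells, 3 h compound exposure at 37 °C, detected by FRET substrate fluorescence.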
Assay [16] concerns the target Beta-2 adrenergic receptor (Homo sapiens) (UniProt P07550). Put plainly: Adrenergic beta2 receptor (ADRB2) small molecule antagonists, cell-based qHTS assay (AID 1963592). Further: series mostly up to about 92 µM; nearly all actives have a fitted effect of over 50% in size. The essentials:
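Cells (CHO, stable ADRB2 overexpression) incubated 18-20hr at 37C; compounds added from DMSO; agonist mix (1nM isoproterenol, 100uM IBMX, 25uM Ro-20-1724) added; 0.5hr RT; d2-cAMP and anti-cAMP-cryptate added; 1hr RT; 665/615 nm read.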

Assay [17] has the same target. As to the kind of experiment: Adrenergic beta2 receptor (ADRB2) small molecule agonists, cell-based qHTS assay (AID 1963593).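 Further: CHO cells stably overexpressing human ADRB2.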 In outline:
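CHO cells stably over-expressing ADRB2 were plated overnight at 37C, then dosed with compounds plus a stimulation mix containing 100uM IBMX and 25uM Ro-20-1724 for 0.5hr at room temperature. cAMP was measured by HTRF competition, 1hr.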

Assay [18] deals with D(2) dopamine receptor (Homo sapiens) (UniProt P14416). As to the kind of experiment: Dopamine D2 receptor (DRD2) small molecule antagonists, cell-based qHTS assay (AID 1963595; active means well fitted inhibition curve with a large enough effect in the signal ratio in the repeat runs, with a control signal flat; the % refers to the signal ratio). In outline:
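HEK293 cells stably expressing DRD2, preincubated with 0.1 mM Ro20-1724 and compounds 10 min, were stimulated with 200 nM NKH477 plus 12 nM quinpirole for 30 min at room temperature; cAMP measured by HTRF (665/620 nm).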

The nature of assay [19]: p53 small molecule agonists, cell-based qHTS assay with human liver microsomes (AID 1963577). In outline: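 p53RE-bla reporter cells were pre-incubated 5 h at 37 C, then treated with compounds plus human liver microsomes (0.5 mg/mL final) and NADPH (0.5 mg/mL final) for 16 h at 37 C. Beta-lactamase activity was read by LiveBLAzer fluorescence after 2 h at room temperature.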

Assay [20] concerns the target D(2) dopamine receptor (Homo sapiens) (UniProt P14416). As to the kind of experiment: Dopamine D2 receptor (DRD2) small molecule agonists, cell-based qHTS assay (AID 1963594). Further: nearly all actives have a fitted effect of over 35% in size. In outline:
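cAMP accumulation in DRD2-HEK293 cells measured by HTRF after 1 h detection; compounds added 10 min before NKH477 (200nM […]) forskolin-analogue stimulation, 30 min at room temperature, with Ro20-1724 present at 0.1 mM final.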
On the % scale 0 is the no-effect control and ±100 the full control effect.

D(2) dopamine receptor (Homo sapiens), sequence (P14416 whole entry, looked up): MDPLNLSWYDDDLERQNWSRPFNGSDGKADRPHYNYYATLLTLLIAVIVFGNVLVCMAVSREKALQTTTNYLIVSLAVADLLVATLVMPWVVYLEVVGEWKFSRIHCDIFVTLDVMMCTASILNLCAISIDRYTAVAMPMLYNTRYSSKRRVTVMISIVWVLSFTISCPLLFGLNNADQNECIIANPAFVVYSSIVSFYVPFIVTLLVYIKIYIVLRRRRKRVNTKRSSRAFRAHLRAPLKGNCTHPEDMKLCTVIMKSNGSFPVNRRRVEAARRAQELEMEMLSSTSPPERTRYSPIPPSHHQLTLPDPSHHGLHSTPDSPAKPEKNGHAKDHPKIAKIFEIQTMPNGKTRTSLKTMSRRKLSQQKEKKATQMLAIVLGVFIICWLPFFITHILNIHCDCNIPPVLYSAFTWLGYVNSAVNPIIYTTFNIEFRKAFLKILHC
KiSS-1 receptor (Homo sapiens), sequence (Q969F8 whole entry, looked up): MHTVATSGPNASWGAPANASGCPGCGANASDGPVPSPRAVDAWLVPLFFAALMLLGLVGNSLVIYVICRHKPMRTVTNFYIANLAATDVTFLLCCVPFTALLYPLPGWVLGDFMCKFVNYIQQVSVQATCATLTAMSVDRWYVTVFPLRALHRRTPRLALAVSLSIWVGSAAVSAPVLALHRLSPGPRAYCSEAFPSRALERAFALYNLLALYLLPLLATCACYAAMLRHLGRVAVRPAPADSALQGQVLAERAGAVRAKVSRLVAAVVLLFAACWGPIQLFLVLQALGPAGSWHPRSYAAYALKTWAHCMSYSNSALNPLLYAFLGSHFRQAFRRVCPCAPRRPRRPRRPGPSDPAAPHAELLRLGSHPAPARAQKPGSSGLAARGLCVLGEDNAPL
Muscarinic acetylcholine receptor M1 (Homo sapiens), sequence (P11229 whole entry, looked up): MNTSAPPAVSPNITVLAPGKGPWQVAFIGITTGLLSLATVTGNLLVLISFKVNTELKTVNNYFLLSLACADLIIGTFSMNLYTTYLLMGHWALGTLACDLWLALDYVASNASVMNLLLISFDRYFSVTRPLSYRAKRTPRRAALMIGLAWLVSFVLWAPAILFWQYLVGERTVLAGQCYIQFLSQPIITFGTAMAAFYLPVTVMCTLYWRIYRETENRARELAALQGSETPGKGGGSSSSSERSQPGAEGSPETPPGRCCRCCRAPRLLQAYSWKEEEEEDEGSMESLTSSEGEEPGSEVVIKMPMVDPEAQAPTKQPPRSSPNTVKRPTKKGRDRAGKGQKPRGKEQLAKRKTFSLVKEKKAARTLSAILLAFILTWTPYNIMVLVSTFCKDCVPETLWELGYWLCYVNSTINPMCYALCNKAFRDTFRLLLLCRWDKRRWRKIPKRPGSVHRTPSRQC
Gonadotropin-releasing hormone receptor (Homo sapiens), sequence (P30968 whole entry, looked up): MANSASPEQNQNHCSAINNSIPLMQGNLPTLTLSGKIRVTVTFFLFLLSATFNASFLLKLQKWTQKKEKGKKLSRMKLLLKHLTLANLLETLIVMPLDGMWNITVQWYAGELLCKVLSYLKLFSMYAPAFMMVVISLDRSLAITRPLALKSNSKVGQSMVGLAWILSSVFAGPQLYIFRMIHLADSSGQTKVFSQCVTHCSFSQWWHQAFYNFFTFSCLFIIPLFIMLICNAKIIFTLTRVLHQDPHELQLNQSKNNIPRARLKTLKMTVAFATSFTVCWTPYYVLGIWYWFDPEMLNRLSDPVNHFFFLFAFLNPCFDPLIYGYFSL
5-hydroxytryptamine receptor 2A (Homo sapiens), sequence (P28223 whole entry, looked up): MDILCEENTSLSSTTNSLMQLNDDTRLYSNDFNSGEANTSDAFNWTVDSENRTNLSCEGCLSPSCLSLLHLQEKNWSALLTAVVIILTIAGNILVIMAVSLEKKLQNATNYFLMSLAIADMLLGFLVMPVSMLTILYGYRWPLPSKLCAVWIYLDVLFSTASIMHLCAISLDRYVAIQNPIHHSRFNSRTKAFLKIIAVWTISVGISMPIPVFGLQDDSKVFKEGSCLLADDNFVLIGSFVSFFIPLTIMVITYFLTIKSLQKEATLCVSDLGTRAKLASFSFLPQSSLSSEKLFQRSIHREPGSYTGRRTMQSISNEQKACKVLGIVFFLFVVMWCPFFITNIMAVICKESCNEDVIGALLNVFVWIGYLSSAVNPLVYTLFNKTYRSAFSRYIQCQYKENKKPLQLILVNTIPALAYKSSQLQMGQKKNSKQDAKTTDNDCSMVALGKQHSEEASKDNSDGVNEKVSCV
Beta-2 adrenergic receptor (Homo sapiens), sequence (P07550 whole entry, looked up): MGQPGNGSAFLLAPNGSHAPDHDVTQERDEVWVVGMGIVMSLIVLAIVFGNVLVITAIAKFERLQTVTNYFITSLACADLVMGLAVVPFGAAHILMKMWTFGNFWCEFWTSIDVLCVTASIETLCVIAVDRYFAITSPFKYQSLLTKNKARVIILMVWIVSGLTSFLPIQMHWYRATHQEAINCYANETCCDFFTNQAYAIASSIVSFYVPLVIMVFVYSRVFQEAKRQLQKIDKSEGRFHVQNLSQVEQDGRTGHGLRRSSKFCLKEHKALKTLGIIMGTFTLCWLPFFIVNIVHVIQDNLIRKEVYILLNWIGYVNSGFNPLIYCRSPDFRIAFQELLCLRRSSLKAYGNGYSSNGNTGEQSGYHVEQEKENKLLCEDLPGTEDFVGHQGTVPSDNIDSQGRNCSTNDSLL

As to `COC(=O)C1=C(C)NC(C)=C(C(=O)O[C@@H]2CCCN(Cc3ccccc3)C2)[C@@H]1c1cccc([N+](=O)[O-])c1`, the Potency result in [1], in assay [2], in [3], in [4], in [5] and in assay [6] was “inactive” each time. The Potency result in assay [7], in assay [8], in assay [9], in assay [10], in assay [11] and in assay [12] was “inactive” in each case. Also, the Potency entry in assay [13], in assay [14], in [15], in assay [16], in assay [17] and in assay [18] was “inactive” throughout.

In the case of `CO[C@H]1C=CO[C@@]2(C)Oc3c(C)c(O)c4c(O)c(c5c(c4c3C2=O)=NC2(CCN(CC(C)C)CC2)N=5)NC(=O)/C(C)=C\C=C/[C@H](C)[C@H](O)[C@@H](C)[C@@H](O)[C@@H](C)[C@H](OC(C)=O)[C@@H]1C`, the Potency entry in assay [1], in [2], in assay [3], in [4], in assay [19] and in [6] was “inactive” throughout. Further, the Potency result in assay [7], in assay [8] and in assay [16] was “inactive” each time.

With `Cc1cc(=O)oc2cc(N(C)C)ccc12`, the Potency entry in assay [1], in assay [2], in assay [3], in assay [4], in assay [5] and in assay [6] was “inactive” each time. For the same molecule, the Potency entry in assay [7], in assay [8], in assay [10], in assay [11], in [12] and in [13] was “inactive” throughout. Besides, the Potency result in assay [16], in [20] and in assay [18] was “inactive” in each case. Besides, in assay [9], the Potency was 32.4 µM (active).

On to `C=CCOCC(O)CCl` (configuration not stated), for which the Potency result in [1], in [2], in assay [3], in assay [4], in assay [5] and in [6] was “inactive” each time. Besides, the Potency result in assay [7], in assay [8], in [9], in [10], in assay [11] and in assay [12] was “inactive” each time. Further, the Potency entry in assay [13], in assay [14], in [15], in assay [16] and in assay [20] was “inactive” each time.

As to `Cc1c2ccccc2c(C)c2c1ccc1ccccc12`, the Potency was 13.5 µM (active) and 9.69 µM (active) in [1]; 10.9 µM (active) and inactive in assay [11]. Moreover, the Potency entry in assay [2], in assay [3], in [4], in assay [19], in assay [6] and in assay [7] was “inactive” each time. The Potency entry in assay [8], in [10], in assay [12], in [13], in assay [16] and in [20] was “inactive” each time. The Potency entry in [18] is “inactive”.

Consider `Cc1c(C(=O)NN2CCCCC2)nn(-c2ccc(Cl)cc2Cl)c1-c1ccc(Cl)cc1`, for which the Potency entry in [1], in assay [2], in assay [3], in [4], in assay [5] and in assay [6] was “inactive” each time. Also, the Potency result in assay [7], in assay [10], in assay [11], in assay [12], in [13] and in assay [14] was “inactive” in each case. For the same molecule, the Potency result in assay [15], in [16], in assay [20] and in assay [18] was “inactive” in each case.

Consider `Cn1ccc2cc3c(cc21)CCN3C(=O)Nc1cccnc1`, for which the activity, positive = activation in [1] was 26.3% [at 19 µM] (inactive). In addition, the activity change in [2] is -0.165% [at 11.8 µM, stronger effect = higher value] (inactive). Moreover, the activation in [3] was -2.7% [at 15.8 µM] (inactive); in assay [4], 0.454% [at 11.8 µM] (inactive); in assay [5], -2.12% [at 13.6 µM] (inactive); in assay [9] it was -0.168% [at 13.5 µM] (inactive); in assay [11], -6.77% [at 15.9 µM] (inactive); in assay [13], -0.375% [at 15.8 µM] (inactive). For the same molecule, the activation in [14] was 13.1% [at 19 µM] (inactive); in assay [17] it was -9.02% [at 19 µM] (inactive); in [20], 16.6% [at 19 µM] (inactive). Also, the activity change, negative = cytotoxicity in assay [6] is -7.75% [at 13.5 µM] (inactive); in [7], -3.54% [at 13.5 µM] (inactive); in assay [8], -10.9% [at 13.5 µM] (inactive). Also, the activity, negative = inhibition in [12] was 8.54% [at 12.6 µM] (inactive). Further, the figures for the activity change, negative = inhibition in [15] and in assay [16] were 0.0268% [at 18.9 µM] (inactive) and 0.687% [at 19 µM] (inactive), respectively.

Consider `O=C1CCCc2c1cc1ccc3cccc4ccc2c1c34`, for which the Potency in [1] is 34.8 µM (active). For the same molecule, the Potency entry in assay [2], in assay [3], in [4], in assay [5], in assay [6] and in assay [7] was “inactive” throughout. Further, the Potency result in [10], in [11], in assay [13], in assay [15], in assay [16] and in assay [20] was “inactive” throughout. Also, the Potency result in assay [18] was “inactive”.
